# Source: the supplement of paper PMC11001985
# A number with no mark means an inactive call.
# Target: HSP90AA1 (UniProt P07900)
# Experiment: lysine labeling ratio R10:1 (500 µM / 50 µM probe), SILAC-ABPP in living cells; higher = lower intrinsic lysine reactivity toward the probe, active = 2 or less
# Conditions: HeLa, probe concentrations 500 vs 50 µM
# Protocol: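 Living HeLa cells (SILAC light/heavy) in PBS at room temperature were labeled with 50 µM versus 500 µM of the lysine-reactive, reductant-cleavable probe OPA-S-S-alkyne (SILAC labeling time not stated). Probe-modified peptides were CuAAC-biotinylated, captured on neutravidin and eluted with DTT/IAA, then quantified by LC-MS/MS. R = median peptide ratio per lysine (500/50 µM), combined over 3 forward and 3 reverse SILAC replicates. Ratios are capped at 20; R < 2 = hyper-reactive.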
structure (smiles),measurement,setting,value
C#CCNC(=O)CCSSCCC(=O)NCCc1ccc(C=O)c(C=O)c1,lysine labeling ratio R10:1,lysine site: K58,3.2
same,lysine labeling ratio R10:1,lysine site: K84,4.81
same,lysine labeling ratio R10:1,lysine site: K457,0.935 (active)
same,lysine labeling ratio R10:1,lysine site: K458,2.96
same,lysine labeling ratio R10:1,lysine site: K585,6.47
same,lysine labeling ratio R10:1,lysine site: K632,5.33
